Assay results reported in paper PMC7862700, “An all-to-all approach to the identification of sequence-specific readers for epigenetic DNA modifications on cytosine”.

Tests used:
Experiment in all cases: DAPPL (digital affinity profiling via proximity ligation, sequencing); 10 mM Tris-HCl pH 7.5, 50 mM NaCl, 1 mM DTT, 4% glycerol, room temperature, 30 min; GST-TFs on glutathione beads, 16-mer random dsDNA library, 0.1% formaldehyde crosslink after washing; high values mean tight binding
FEV = target: T1, FEV (Homo sapiens, UniProt Q99581 1-238); conditions: protein: recombinant; tags: N-terminal GST; dsDNA, one strand shown
T1 sequence: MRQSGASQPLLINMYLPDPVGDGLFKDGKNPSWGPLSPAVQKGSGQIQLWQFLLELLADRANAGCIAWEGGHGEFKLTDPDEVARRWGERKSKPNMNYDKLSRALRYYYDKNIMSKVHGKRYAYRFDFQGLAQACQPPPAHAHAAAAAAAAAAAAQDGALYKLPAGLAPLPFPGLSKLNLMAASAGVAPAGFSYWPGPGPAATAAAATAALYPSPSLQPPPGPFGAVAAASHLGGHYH
Method in brief: (§1)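 Yeast served to express human transcription factors as GST fusions, which were then captured on glutathione beads and labelled with DNA barcodes. Pooled with a tag-only sample, they were incubated with 200 nmole of a 16-mer random double-stranded DNA library for 30 min at room temperature in Tris/NaCl/DTT/glycerol buffer, washed, crosslinked with 0.1% formaldehyde, ligated by proximity, amplified by PCR and sequenced. Dividing each hexamer's read frequency for a factor by its frequency for the tag-only sample gives the binding signal.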

ETV5 = ETV5 (Homo sapiens, UniProt P41161 1-510); conditions: protein: recombinant; tags: N-terminal GST; dsDNA, one strand shown
Chain of ETV5 (P41161 whole entry): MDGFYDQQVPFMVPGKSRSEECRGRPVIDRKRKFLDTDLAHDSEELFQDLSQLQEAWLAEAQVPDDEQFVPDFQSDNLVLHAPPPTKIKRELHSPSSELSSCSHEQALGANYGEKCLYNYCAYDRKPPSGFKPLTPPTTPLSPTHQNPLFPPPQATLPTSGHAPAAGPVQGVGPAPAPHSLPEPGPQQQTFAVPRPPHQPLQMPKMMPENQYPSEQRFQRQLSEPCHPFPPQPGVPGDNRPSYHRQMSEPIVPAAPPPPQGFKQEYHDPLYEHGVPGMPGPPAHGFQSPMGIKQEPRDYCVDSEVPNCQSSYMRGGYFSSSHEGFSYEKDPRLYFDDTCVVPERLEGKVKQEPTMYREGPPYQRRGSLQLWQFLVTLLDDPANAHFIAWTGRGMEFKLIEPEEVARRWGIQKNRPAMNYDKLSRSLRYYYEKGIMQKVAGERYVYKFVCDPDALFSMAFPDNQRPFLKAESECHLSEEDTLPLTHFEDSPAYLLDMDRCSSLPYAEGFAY
Method in brief: as §1

HSF1 = HSF1 (Homo sapiens, UniProt Q00613 1-529); conditions: protein: recombinant; tags: N-terminal GST; chain copies: 3; dsDNA, one strand shown
Chain of HSF1 (Q00613 whole entry): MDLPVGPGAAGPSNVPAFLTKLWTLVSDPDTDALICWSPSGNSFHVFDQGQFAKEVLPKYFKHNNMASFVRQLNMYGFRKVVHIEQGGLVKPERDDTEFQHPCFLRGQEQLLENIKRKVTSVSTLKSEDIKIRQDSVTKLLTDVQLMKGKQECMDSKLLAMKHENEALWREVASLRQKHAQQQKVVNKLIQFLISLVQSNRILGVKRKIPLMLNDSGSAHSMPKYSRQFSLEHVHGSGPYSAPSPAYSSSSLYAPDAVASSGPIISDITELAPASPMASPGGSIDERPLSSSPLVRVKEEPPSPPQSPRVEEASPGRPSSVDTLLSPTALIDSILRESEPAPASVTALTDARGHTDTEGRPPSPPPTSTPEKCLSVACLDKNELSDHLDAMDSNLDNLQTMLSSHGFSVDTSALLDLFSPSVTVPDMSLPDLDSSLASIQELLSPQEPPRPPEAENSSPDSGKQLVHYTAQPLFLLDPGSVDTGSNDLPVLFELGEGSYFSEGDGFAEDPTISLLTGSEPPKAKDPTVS
Method in brief: as §1

SPIC = target: T2, SPIC (Homo sapiens, UniProt Q8N5J4 1-248); conditions: protein: recombinant; tags: N-terminal GST; dsDNA, one strand shown
T2 sequence: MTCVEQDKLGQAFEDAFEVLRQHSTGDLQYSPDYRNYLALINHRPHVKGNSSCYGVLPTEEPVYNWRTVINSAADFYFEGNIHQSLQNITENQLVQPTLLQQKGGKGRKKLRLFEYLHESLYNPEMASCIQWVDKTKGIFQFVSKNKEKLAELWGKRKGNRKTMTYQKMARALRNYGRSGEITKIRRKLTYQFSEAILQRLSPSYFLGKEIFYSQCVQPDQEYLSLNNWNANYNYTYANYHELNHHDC
Method in brief: as §1

ELF4 = ELF4 (Homo sapiens, UniProt Q99607 1-663); conditions: protein: recombinant; tags: N-terminal GST; dsDNA, one strand shown
Chain of ELF4 (Q99607 whole entry): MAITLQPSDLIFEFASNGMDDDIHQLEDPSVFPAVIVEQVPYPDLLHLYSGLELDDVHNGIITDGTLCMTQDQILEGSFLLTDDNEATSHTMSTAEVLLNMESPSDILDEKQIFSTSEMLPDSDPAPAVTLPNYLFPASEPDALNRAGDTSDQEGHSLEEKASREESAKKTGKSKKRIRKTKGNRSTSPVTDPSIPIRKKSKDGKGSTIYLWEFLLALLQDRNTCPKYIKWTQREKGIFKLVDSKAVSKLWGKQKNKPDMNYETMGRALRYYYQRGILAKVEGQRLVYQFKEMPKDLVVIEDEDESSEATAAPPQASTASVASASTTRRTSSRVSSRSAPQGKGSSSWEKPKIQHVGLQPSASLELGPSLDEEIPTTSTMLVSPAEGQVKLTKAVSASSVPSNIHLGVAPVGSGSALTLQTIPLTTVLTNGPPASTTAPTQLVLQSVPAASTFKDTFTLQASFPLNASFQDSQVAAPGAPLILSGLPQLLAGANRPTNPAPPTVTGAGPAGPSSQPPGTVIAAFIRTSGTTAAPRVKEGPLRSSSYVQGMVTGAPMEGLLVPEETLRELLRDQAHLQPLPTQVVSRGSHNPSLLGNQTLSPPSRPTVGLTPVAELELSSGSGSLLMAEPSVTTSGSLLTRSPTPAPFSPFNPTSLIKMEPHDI
Method in brief: as §1

ELK4 = target: T3, ELK4 (Homo sapiens, UniProt P28324-2 1-405); conditions: protein: recombinant; tags: N-terminal GST; dsDNA, one strand shown
T3 sequence: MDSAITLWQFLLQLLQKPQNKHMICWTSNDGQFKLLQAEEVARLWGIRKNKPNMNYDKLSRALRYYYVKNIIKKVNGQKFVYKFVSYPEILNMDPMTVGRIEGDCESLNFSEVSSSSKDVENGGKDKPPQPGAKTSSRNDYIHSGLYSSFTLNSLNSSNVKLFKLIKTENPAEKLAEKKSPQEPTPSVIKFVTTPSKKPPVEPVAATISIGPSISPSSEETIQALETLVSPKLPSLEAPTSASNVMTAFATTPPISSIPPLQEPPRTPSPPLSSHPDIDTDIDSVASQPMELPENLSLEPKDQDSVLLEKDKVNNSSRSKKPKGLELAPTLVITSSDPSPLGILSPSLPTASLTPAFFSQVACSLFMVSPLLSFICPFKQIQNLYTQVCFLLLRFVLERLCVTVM
Method in brief: as §1

ETV2 = target: T4, ETV2 (Homo sapiens, UniProt O00321 1-342); conditions: protein: recombinant; tags: N-terminal GST; dsDNA, one strand shown
T4 sequence: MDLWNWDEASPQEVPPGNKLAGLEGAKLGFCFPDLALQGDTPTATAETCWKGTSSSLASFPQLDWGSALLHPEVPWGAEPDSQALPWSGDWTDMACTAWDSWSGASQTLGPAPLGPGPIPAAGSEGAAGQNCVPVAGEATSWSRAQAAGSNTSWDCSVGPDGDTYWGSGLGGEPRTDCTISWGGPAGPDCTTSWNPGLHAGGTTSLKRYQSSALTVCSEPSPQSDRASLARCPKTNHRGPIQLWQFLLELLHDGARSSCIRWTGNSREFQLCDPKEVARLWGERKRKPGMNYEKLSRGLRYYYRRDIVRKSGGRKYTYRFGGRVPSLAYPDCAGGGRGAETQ
Method in brief: as §1

ELF3 = target: T5, ELF3 (Homo sapiens, UniProt P78545 1-371); conditions: protein: recombinant; tags: N-terminal GST; dsDNA, one strand shown
T5 sequence: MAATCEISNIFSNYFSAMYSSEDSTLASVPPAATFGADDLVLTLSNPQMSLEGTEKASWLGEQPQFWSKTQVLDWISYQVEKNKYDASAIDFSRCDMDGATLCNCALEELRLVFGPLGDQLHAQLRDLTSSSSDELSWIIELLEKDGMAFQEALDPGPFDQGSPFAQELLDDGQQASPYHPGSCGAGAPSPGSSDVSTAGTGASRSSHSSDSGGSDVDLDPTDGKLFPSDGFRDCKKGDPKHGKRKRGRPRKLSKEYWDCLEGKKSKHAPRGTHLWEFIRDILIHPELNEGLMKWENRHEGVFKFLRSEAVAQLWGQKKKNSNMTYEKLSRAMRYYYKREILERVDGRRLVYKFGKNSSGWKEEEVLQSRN
Method in brief: as §1

CRX = CRX (Homo sapiens, UniProt O43186 1-299); conditions: protein: recombinant; tags: N-terminal GST; dsDNA, one strand shown
Chain of CRX (O43186 whole entry): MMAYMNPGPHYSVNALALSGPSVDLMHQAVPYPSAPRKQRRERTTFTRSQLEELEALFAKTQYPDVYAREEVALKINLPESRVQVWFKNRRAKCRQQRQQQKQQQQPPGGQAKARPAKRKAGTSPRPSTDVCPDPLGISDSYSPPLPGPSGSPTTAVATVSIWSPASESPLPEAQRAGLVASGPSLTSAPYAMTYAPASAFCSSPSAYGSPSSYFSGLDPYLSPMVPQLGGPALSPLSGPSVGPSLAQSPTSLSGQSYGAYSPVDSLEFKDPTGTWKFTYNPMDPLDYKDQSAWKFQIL
Method in brief: as §1

ETV1 = ETV1 (Homo sapiens, UniProt P50549 1-477); conditions: protein: recombinant; tags: N-terminal GST; dsDNA, one strand shown
Chain of ETV1 (P50549 whole entry): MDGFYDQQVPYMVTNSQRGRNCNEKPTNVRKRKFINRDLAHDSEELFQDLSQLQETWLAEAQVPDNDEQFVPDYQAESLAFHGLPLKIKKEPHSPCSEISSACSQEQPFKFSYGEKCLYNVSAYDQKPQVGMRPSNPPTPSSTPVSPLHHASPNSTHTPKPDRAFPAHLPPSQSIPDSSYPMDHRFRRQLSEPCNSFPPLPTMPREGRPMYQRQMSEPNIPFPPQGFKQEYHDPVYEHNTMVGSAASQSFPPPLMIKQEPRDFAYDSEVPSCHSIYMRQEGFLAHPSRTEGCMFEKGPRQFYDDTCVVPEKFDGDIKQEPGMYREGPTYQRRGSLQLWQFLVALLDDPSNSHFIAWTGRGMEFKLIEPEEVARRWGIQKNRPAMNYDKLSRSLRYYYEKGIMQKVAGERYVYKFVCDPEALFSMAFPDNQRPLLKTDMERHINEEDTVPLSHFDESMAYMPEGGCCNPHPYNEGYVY
Method in brief: as §1

ERF = target: T6, ERF (Homo sapiens, UniProt P50548 1-548); conditions: protein: recombinant; tags: N-terminal GST; dsDNA, one strand shown
T6 sequence: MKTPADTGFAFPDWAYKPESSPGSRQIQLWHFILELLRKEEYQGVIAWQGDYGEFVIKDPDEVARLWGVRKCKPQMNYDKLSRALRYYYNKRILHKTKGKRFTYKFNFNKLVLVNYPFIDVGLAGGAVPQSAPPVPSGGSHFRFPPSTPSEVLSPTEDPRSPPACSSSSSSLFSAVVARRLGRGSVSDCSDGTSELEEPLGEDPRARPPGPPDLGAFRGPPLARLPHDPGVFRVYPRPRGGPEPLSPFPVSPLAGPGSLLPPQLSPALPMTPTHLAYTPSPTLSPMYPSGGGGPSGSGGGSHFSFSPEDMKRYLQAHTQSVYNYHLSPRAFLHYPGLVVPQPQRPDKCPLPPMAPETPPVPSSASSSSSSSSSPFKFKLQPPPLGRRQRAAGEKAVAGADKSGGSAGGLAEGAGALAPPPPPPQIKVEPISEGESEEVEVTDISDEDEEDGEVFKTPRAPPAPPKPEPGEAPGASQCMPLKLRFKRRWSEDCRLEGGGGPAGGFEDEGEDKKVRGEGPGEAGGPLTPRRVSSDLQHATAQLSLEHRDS
Method in brief: as §1

ETV3L = target: T7, ETV3L (Homo sapiens, UniProt Q6ZN32 1-361); conditions: protein: recombinant; tags: N-terminal GST; dsDNA, one strand shown
T7 sequence: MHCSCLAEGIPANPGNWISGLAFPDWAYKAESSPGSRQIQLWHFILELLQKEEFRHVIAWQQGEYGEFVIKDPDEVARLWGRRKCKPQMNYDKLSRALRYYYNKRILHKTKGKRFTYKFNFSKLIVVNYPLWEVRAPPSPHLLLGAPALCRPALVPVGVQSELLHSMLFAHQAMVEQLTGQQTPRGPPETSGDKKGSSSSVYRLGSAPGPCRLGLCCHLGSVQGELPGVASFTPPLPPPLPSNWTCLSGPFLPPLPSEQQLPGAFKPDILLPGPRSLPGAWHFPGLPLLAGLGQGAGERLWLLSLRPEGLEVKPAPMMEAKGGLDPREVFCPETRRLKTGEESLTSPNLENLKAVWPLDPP
Method in brief: as §1

ETS2 = target: T8, ETS2 (Homo sapiens, UniProt P15036 1-469); conditions: protein: recombinant; tags: N-terminal GST; dsDNA, one strand shown
T8 sequence: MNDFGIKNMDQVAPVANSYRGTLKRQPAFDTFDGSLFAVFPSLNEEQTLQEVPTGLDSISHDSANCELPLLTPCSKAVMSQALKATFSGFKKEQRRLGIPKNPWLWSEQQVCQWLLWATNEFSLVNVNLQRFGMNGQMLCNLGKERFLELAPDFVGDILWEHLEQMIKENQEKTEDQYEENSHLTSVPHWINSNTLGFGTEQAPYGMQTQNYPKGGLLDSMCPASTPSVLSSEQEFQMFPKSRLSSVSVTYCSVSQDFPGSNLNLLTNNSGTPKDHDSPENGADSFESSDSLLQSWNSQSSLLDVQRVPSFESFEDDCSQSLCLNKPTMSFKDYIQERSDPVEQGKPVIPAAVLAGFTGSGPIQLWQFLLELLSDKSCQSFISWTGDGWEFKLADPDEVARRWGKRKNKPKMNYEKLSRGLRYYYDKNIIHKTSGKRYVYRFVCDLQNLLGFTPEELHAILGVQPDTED
Method in brief: as §1

SPDEF = target: T9, SPDEF (Homo sapiens, UniProt O95238 1-335); conditions: protein: recombinant; tags: N-terminal GST; dsDNA, one strand shown
T9 sequence: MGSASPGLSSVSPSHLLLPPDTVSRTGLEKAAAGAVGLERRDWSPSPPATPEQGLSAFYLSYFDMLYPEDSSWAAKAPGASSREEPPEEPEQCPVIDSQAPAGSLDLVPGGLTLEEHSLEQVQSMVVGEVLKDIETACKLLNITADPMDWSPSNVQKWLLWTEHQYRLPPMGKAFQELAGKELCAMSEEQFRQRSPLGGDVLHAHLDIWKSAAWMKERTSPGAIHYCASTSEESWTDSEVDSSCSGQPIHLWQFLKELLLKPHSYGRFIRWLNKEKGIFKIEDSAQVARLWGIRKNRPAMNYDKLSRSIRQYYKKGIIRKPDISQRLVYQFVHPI
Method in brief: as §1

ETV7 = target: T10, ETV7 (Homo sapiens, UniProt Q9Y603 1-341); conditions: protein: recombinant; tags: N-terminal GST; dsDNA, one strand shown
T10 sequence: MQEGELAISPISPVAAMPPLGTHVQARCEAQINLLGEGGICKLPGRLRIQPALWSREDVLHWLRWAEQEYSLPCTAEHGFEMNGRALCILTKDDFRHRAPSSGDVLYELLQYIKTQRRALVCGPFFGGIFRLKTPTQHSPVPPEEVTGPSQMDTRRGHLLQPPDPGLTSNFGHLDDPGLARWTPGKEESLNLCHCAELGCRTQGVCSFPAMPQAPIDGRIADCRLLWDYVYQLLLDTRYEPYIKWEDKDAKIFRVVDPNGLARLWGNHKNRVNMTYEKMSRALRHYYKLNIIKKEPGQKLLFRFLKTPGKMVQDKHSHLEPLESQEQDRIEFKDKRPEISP
Method in brief: as §1

ELF5 = target: T11, ELF5 (Homo sapiens, UniProt Q9UKW6-2 1-255); conditions: protein: recombinant; tags: N-terminal GST; dsDNA, one strand shown
T11 sequence: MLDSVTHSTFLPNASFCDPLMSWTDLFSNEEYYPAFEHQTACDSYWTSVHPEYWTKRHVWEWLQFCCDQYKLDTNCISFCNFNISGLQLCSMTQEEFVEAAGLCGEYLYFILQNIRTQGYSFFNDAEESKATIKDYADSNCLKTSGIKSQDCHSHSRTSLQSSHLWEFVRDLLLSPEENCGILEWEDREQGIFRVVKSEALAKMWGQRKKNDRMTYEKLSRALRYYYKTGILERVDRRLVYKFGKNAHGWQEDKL
Method in brief: as §1

ETV3 = target: T12, ETV3 (Homo sapiens, UniProt P41162-2 1-143); conditions: protein: recombinant; tags: N-terminal GST; dsDNA, one strand shown
T12 sequence: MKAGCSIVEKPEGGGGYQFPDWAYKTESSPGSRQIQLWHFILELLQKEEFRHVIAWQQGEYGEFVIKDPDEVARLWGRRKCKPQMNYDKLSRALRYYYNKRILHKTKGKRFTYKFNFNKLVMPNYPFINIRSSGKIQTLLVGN
Method in brief: as §1

ETV6 = ETV6 (Homo sapiens, UniProt P41212 1-452); conditions: protein: recombinant; tags: N-terminal GST; dsDNA, one strand shown
Chain of ETV6 (P41212 whole entry): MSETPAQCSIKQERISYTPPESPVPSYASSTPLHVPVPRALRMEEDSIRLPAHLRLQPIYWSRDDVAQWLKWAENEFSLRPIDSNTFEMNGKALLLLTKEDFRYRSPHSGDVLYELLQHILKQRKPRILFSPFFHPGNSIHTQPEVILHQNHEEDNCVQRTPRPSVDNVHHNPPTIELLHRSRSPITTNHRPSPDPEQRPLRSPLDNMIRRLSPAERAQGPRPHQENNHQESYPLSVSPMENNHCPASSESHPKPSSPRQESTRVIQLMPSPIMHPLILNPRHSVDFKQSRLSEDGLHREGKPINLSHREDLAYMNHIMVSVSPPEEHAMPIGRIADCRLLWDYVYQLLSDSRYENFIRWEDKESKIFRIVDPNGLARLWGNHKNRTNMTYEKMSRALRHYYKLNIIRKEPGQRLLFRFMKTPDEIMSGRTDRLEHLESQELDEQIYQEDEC
Method in brief: as §1

Sequence: AATACG
- binding signal (FEV): 1.19 fold enrichment (6-mer frequency, TF over GST control)
- binding signal (ETV5): 1.27 fold enrichment (6-mer frequency, TF over GST control)
- binding signal (HSF1): 1.26 fold enrichment (6-mer frequency, TF over GST control)
- binding signal (SPIC): 1.17 fold enrichment (6-mer frequency, TF over GST control)
- binding signal (ELF4): 1.29 fold enrichment (6-mer frequency, TF over GST control)
- binding signal (ELK4): 1.02 fold enrichment (6-mer frequency, TF over GST control)
- binding signal (ETV2): 1.19 fold enrichment (6-mer frequency, TF over GST control)
- binding signal (ELF3): 1.24 fold enrichment (6-mer frequency, TF over GST control)
- binding signal (CRX): 1.36 fold enrichment (6-mer frequency, TF over GST control)
- binding signal (ETV1): 1.28 fold enrichment (6-mer frequency, TF over GST control)
- binding signal (ERF): 1.23 fold enrichment (6-mer frequency, TF over GST control)
- binding signal (ETV3L): 1.23 fold enrichment (6-mer frequency, TF over GST control)
- binding signal (ETS2): 1.28 fold enrichment (6-mer frequency, TF over GST control)
- binding signal (SPDEF): 1.24 fold enrichment (6-mer frequency, TF over GST control)
- binding signal (ETV7): 1.12 fold enrichment (6-mer frequency, TF over GST control)
- binding signal (ELF5): 1.27 fold enrichment (6-mer frequency, TF over GST control)
- binding signal (ETV3): 1.19 fold enrichment (6-mer frequency, TF over GST control)
- binding signal (ETV6): 1.26 fold enrichment (6-mer frequency, TF over GST control)
